The panel holds about 83,000 compounds, 20% with a hit somewhere; the sample as a whole holds those more often.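 Interpretation: 100, growth as untreated; towards 0, rising growth inhibition; 0, no net growth; 0 to -100, cell death. Compounds scoring below 10 were considered active.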 The source made the active and inactive calls.
Tests used:
Experiment in all cases: NCI-60 one-dose screen, 48 h (100 = growth as untreated, 0 = no growth, -100 = all killed)
Conditions in all cases: 10 µM unless noted
DU-145 prostate = test system: DU-145 prostate
K-562 leukemia = test system: K-562 leukemia
MALME-3M melanoma = test system: MALME-3M melanoma
MDA-MB-231 breast = test system: MDA-MB-231 breast
RXF 393 renal = test system: RXF 393 renal
SF-268 CNS = test system: SF-268 CNS
SF-295 CNS = test system: SF-295 CNS
SF-539 CNS = test system: SF-539 CNS
UACC-257 melanoma = test system: UACC-257 melanoma
M14 melanoma = test system: M14 melanoma

Measured: growth

COc1ccc(/C=N/Nc2c3ccccc3nc3ccccc23)cc1
inactive: DU-145 prostate 90.4% | K-562 leukemia 87.9% | MALME-3M melanoma 105% | MDA-MB-231 breast 93.9% | RXF 393 renal 103% | SF-268 CNS 96% | SF-295 CNS 90.3% | SF-539 CNS 95.4% | UACC-257 melanoma 103% | M14 melanoma 106%

Nc1ncnc2c1N=C(c1ccc(F)cc1)CC(c1cccc(Nc3ccnc4cc(Cl)ccc34)c1)N2 (stereo not given)
inactive: DU-145 prostate 85.9% | K-562 leukemia 26.7% | MALME-3M melanoma 91.1% | MDA-MB-231 breast 75.2% | RXF 393 renal 39.1% | SF-268 CNS 62% | SF-295 CNS 72.1% | SF-539 CNS 80.6% | UACC-257 melanoma 106% | M14 melanoma 72.1%

O=C(/C=C/c1ccco1)Nc1ncc(Cc2cc(Cl)ccc2Cl)s1
inactive: DU-145 prostate 13.9% | MALME-3M melanoma 49% | MDA-MB-231 breast 47.4% | SF-268 CNS 44% | UACC-257 melanoma 38.8%
active: K-562 leukemia 7.9% | RXF 393 renal -2.79% | SF-295 CNS 9.56% | SF-539 CNS -18.8% | M14 melanoma 6.81%

COc1cc(/C=N/NC(=O)c2ccc(-n3cc(-c4ccccc4)nn3)cc2)cc(OC)c1OC
inactive: DU-145 prostate 56.9% | K-562 leukemia 60.6% | MDA-MB-231 breast 78.2% | RXF 393 renal 68.7% | SF-268 CNS 57.9% | SF-295 CNS 88% | SF-539 CNS 53.2% | UACC-257 melanoma 53.9% | M14 melanoma 26.6%
active: MALME-3M melanoma -1.82%

CC(C)=CC(=O)N[C@H]1CC[C@]2(C)C3CC[C@]4(C)C(C(C)N(C)C)=CCC4C3CCC2[C@H]1O (stereo not given in full)
active: MALME-3M melanoma -27.3% | SF-268 CNS 9.05% | SF-539 CNS -32.2% | UACC-257 melanoma -26.8% | M14 melanoma -56.3%
inactive: DU-145 prostate 71.9% | K-562 leukemia 19.5% | MDA-MB-231 breast 44.2% | RXF 393 renal 26.8% | SF-295 CNS 59.2%

O=c1cc(CNc2cc(F)cc(F)c2)c2ccc(I)cc2[nH]1
active: K-562 leukemia 9.97% | SF-539 CNS -12.6%
inactive: DU-145 prostate 38.4% | MALME-3M melanoma 38.9% | MDA-MB-231 breast 60.6% | RXF 393 renal 15.1% | SF-268 CNS 46.9% | SF-295 CNS 30.9% | UACC-257 melanoma 53.4% | M14 melanoma 20%

Cc1c(C(C)(C)O)cn2ncnc(Oc3ccc(NC(=O)Nc4ccc(Cl)c(C(F)(F)F)c4)c(F)c3)c12
inactive: DU-145 prostate 80.6% | K-562 leukemia 25.4% | MALME-3M melanoma 91.4% | MDA-MB-231 breast 73.3% | RXF 393 renal 72.4% | SF-268 CNS 63.6% | SF-295 CNS 36.4% | SF-539 CNS 41% | UACC-257 melanoma 80% | M14 melanoma 55.1%

COC(=O)c1c(C)nc(C)c2c1C(=O)C=C(NCc1ccccc1)C2=O
inactive: DU-145 prostate 95.8% | K-562 leukemia 69.1% | MDA-MB-231 breast 70.3% | RXF 393 renal 94.5% | SF-268 CNS 78.8% | SF-295 CNS 87.2% | SF-539 CNS 96.9% | UACC-257 melanoma 104% | M14 melanoma 66.9%
active: MALME-3M melanoma -1.94%

CC1(C)N=C(N)N=C(N)N1c1ccc(S(=O)(=O)Nc2nccs2)cc1
inactive: DU-145 prostate 103% | K-562 leukemia 98.9% | MALME-3M melanoma 99.3% | MDA-MB-231 breast 103% | RXF 393 renal 105% | SF-268 CNS 94.3% | SF-295 CNS 101% | SF-539 CNS 95.1% | UACC-257 melanoma 98.5% | M14 melanoma 99.6%

CCn1cc(C(=O)O)c(=O)c2cc(F)c(N3CCN(CC(=O)Nc4ccccc4)C(C)C3)c(F)c21 (stereo not given)
inactive: DU-145 prostate 104% | K-562 leukemia 87.1% | MALME-3M melanoma 97.9% | MDA-MB-231 breast 87.1% | RXF 393 renal 101% | SF-268 CNS 93.7% | SF-295 CNS 95.3% | SF-539 CNS 99.1% | UACC-257 melanoma 102% | M14 melanoma 105%

COc1ccc(-c2nc(SCC(=O)Nc3nc4ccc(C)cc4s3)[nH]c(=O)c2C#N)cc1OC
inactive: DU-145 prostate 114% | K-562 leukemia 94.4% | MALME-3M melanoma 103% | MDA-MB-231 breast 97.9% | RXF 393 renal 113% | SF-268 CNS 95.9% | SF-295 CNS 96.4% | SF-539 CNS 92.9% | UACC-257 melanoma 103% | M14 melanoma 91.3%

NC(=O)c1ccccc1OCC(=O)Nc1ccc(Cl)c(Cl)c1
inactive: DU-145 prostate 114% | K-562 leukemia 91% | MALME-3M melanoma 100% | MDA-MB-231 breast 96.1% | RXF 393 renal 104% | SF-268 CNS 107% | SF-295 CNS 98.9% | SF-539 CNS 85.1% | UACC-257 melanoma 112% | M14 melanoma 111%

N#CSc1c[nH]c2ccc(/C=C/C(=O)/C=C(O)/C=C/c3ccc4[nH]cc(SC#N)c4c3)cc12
inactive: DU-145 prostate 29% | MALME-3M melanoma 20.7% | MDA-MB-231 breast 22.8% | SF-268 CNS 35.5% | SF-295 CNS 57.3% | SF-539 CNS 13.5% | UACC-257 melanoma 25.9%
active: K-562 leukemia -15.2% | RXF 393 renal 9.89% | M14 melanoma -5.11%

Cc1nn(C)c2ncnc(N/N=C/c3cccc(O)c3O)c12
inactive: DU-145 prostate 18.1% | K-562 leukemia 12.7% | MDA-MB-231 breast 24.7% | RXF 393 renal 11% | SF-295 CNS 18.3%
active: MALME-3M melanoma -11.5% | SF-268 CNS 6.68% | SF-539 CNS 5.37% | UACC-257 melanoma 3.75% | M14 melanoma -48.5%

Fc1ccc2[nH]cc(-c3nc(-c4c[nH]c5c(Cl)nccc45)cs3)c2c1
inactive: DU-145 prostate 32% | K-562 leukemia 11.8% | MALME-3M melanoma 74.3% | MDA-MB-231 breast 13.7% | RXF 393 renal 16.3% | SF-268 CNS 67.2% | SF-295 CNS 18.1% | SF-539 CNS 41.1%
active: UACC-257 melanoma -38.3% | M14 melanoma -5.3%

Nc1nc(N(Cc2ccccc2)c2ccccc2)c2cn[nH]c2n1
inactive: DU-145 prostate 88.2% | K-562 leukemia 23.9% | MALME-3M melanoma 62.8% | MDA-MB-231 breast 62.1% | RXF 393 renal 67.6% | SF-268 CNS 73.8% | SF-295 CNS 51.5% | SF-539 CNS 68.8% | UACC-257 melanoma 99.7% | M14 melanoma 33.5%

COC(=O)c1nc(-c2ccccc2)oc1S(=O)(=O)N1CCCC(C)C1 (stereo not given)
inactive: DU-145 prostate 91.3% | K-562 leukemia 17.7% | MALME-3M melanoma 78.2% | MDA-MB-231 breast 76.8% | RXF 393 renal 78.8% | SF-268 CNS 85.8% | SF-295 CNS 108% | SF-539 CNS 85% | UACC-257 melanoma 82.3% | M14 melanoma 39.3%

N#Cc1c(-c2ccc(Cl)cc2)nc(NN=Cc2ccc[nH]2)nc1N1CCOCC1
inactive: DU-145 prostate 84.2% | K-562 leukemia 44.2% | MALME-3M melanoma 88.9% | MDA-MB-231 breast 79.7% | RXF 393 renal 63.1% | SF-268 CNS 46.2% | SF-295 CNS 58.4% | SF-539 CNS 33.4% | UACC-257 melanoma 101% | M14 melanoma 105%

CCN(CC)CCOc1ccc2ccc(=O)oc2c1
active: K-562 leukemia 2.68%
inactive: DU-145 prostate 121% | MALME-3M melanoma 105% | MDA-MB-231 breast 99.5% | RXF 393 renal 103% | SF-268 CNS 109% | SF-295 CNS 94.3% | SF-539 CNS 101% | UACC-257 melanoma 93% | M14 melanoma 94.8%

COc1cccc(CNc2c3ccccc3nc3ccccc23)c1OC
inactive: DU-145 prostate 41.7% | K-562 leukemia 15.5% | MALME-3M melanoma 50.6% | MDA-MB-231 breast 41.9% | RXF 393 renal 29.9% | SF-268 CNS 61.7% | SF-295 CNS 33% | SF-539 CNS 18.9% | UACC-257 melanoma 54.8% | M14 melanoma 34.5%

CCN(CC)C(=O)C1=C(C)NC(=O)NC1c1ccc2c(c1)OCO2 (stereo not given)
inactive: DU-145 prostate 113% | K-562 leukemia 101% | MALME-3M melanoma 108% | MDA-MB-231 breast 108% | RXF 393 renal 102% | SF-268 CNS 102% | SF-295 CNS 103% | SF-539 CNS 96.2% | UACC-257 melanoma 103% | M14 melanoma 104%

C=C(C)[C@@H]1CC[C@]2(C)[C@H](C=CC3=C4C[C@@](C)(CO)CC[C@]4(C)CC[C@]32C)[C@@]1(C)CCCN
inactive: SF-295 CNS 73.3%
active: DU-145 prostate -72.7% | K-562 leukemia 0.273% | MALME-3M melanoma -45.2% | MDA-MB-231 breast -75.7% | RXF 393 renal -69.5% | SF-268 CNS -55.8% | SF-539 CNS -90% | UACC-257 melanoma -60.4% | M14 melanoma -66.2%

O=C(/C=C/c1ccccc1)N(C1CCCCC1)C1CCCCC1
inactive: DU-145 prostate 104% | K-562 leukemia 81.1% | MALME-3M melanoma 104% | MDA-MB-231 breast 86% | RXF 393 renal 84.7% | SF-268 CNS 104% | SF-295 CNS 78.1% | SF-539 CNS 105% | UACC-257 melanoma 80.7% | M14 melanoma 87.6%

COC(=O)[C@]1(C)CCC[C@]2(C)[C@H]3C[C@@H]4[C@H]5[C@@H]6CC/C(=N\OCC/C(N)=N/O)[C@H]5[C@@]3(CC[C@H]21)CC4(C(C)C)O6
inactive: DU-145 prostate 71.5% | K-562 leukemia 79.3% | MALME-3M melanoma 82.1% | MDA-MB-231 breast 61.2% | RXF 393 renal 42.5% | SF-268 CNS 72.9% | SF-295 CNS 72.7% | SF-539 CNS 79.2% | UACC-257 melanoma 80.4% | M14 melanoma 72.6%

Cc1ccc(Cc2cnc(NC(=O)/C=C/c3ccc(C)o3)s2)cc1
inactive: DU-145 prostate 33.9% | K-562 leukemia 18.6% | MALME-3M melanoma 35.2% | MDA-MB-231 breast 67.9% | RXF 393 renal 41.6% | SF-268 CNS 52.9% | SF-295 CNS 23.6% | SF-539 CNS 23.6% | UACC-257 melanoma 62.5% | M14 melanoma 12.1%

— PubChem BioAssay (NCI)
